Structures are written as SMILES. Activity calls are given as the source filed them. The calls were made as follows: active = hit-call score of the fitted dose curve at least 0.9, where 1 is the maximum; inactive = score below 0.9.

Read-out in the assay: Monokine induced gamma interferon (MIG), CXCL9 (gene 4283)
Description: BSK_SAg_MIG: BioMAP Diversity Plus: SAg Assay for Monokine induced gamma interferon (MIG) Biomarker Activity (AID 2283092). The following applies: primary human HUVEC with PBMC; actives raise or lower the signal. An outline of the steps:
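Values reflect bidirectional fitting of ELISA-measured MIG against DMSO vehicle, taken 24 h after dosing of a co-culture of human umbilical vein endothelial cells and peripheral blood mononuclear cells.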
For `CS(=O)(=O)c1ccc([C@@H](C[C@H]2CCC(=O)C2)C(=O)Nc2cnccn2)cc1Cl`, the result was inactive.

`O=C(O)c1cccnc1`: the outcome was inactive.

Turning to `CCc1cc(C2=C(C(=O)O)N(c3ccccc3C(F)(F)F)S(=O)(=O)c3ccccc32)cc2c1OCO2`, the outcome was inactive.

Consider `CC(C)NCC(O)c1ccc(O)c(O)c1` (centres undefined), for which the result was inactive.

As for `Cc1cn([C@H]2C=C[C@@H](CO)O2)c(=O)[nH]c1=O`, the outcome was inactive.

For `CCCCC(CC)COC(=O)CCCCCCCC(=O)OCC(CC)CCCC` (centres undefined), the outcome was inactive.

For the molecule `Cc1ccc(C(C)(C)C)c(O)c1`, the outcome was inactive.

As for `CCCCC(CC)CO` (centres undefined), the outcome was inactive.

Take `CC(N)=O`: the result was inactive.

With `O=C1OC(c2ccc(O)cc2)(c2ccc(O)cc2)c2ccccc21`, the AC50 was 36.8 µM (active).

For the molecule `CC(=O)CC(c1ccccc1)c1c(O)c2ccccc2oc1=O` (centres undefined), the outcome was inactive.

Consider `Cc1cc(SC2=C(O)C[C@@](CCc3ccc(N)cc3)(C(C)C)OC2=O)c(C(C)(C)C)cc1CO`, for which the outcome was inactive.

For `Oc1ccccc1O`, the result was inactive.

In the case of `CCc1nc(N)nc(N)c1-c1ccc(Cl)cc1`, the result was inactive.

With `CCCCOC(=O)CCCCC(=O)OCCCC`, the result was inactive.

`O=NO`: the result was inactive.

For the molecule `Cn1cnc2c1c(=O)[nH]c(=O)n2C`, the result was inactive.

As to `Cc1c(C)c2c(c(C)c1O)CCC(C)(COc1ccc(CC3SC(=O)NC3=O)cc1)O2` (centres undefined), the AC50 was 31.6 µM (active).

On to `CCCC(=O)O`, for which the result was inactive.

On to `O=C(O)c1[nH]n(-c2ccc(S(=O)(=O)O)cc2)c(=O)c1N=Nc1ccc(S(=O)(=O)O)cc1`, for which the outcome was inactive.

As for `C=CCc1ccc(OC)c(OC)c1`, the outcome was inactive.

As for `OCC(O)CO`, the outcome was inactive.

`CC(=O)O`: the outcome was inactive.

As for `CCOCCOCCO`, the outcome was inactive.

(Values after PubChem BioAssay (EPA / NIEHS).)
